Cy5 interf NS3h: Cy5 fluorescence quenchers or enhancers, artefact control for HCV NS3 helicase inhibitor project, biochemical, ChemBridge library, Cy5 readout. Cy5-dT15 DNA with NS3h, fluorescence interference; actives lie on both sides; signal over control mean, under 1 quenches. fluorescence interference ratio at 100 µM. 16,000 tested, 6% active. AID 720488, 2013;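 active = compound fluorescence over control fluorescence at most 0.8, a quencher, or at least a set upper limit, an enhancer; inactive = ratio between 0.8 and the set upper limit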
NS3h inh CB: HCV NS3 helicase inhibitors, primary screen, biochemical, fluorescence polarization, ChemBridge library. inhibition, % at 100 µM. 16,000 tested, 1.6% active. NS3h Cy5-dT15 DNA binding. AID 687043, 2013. Hepatitis C virus NS3 helicase;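 active = inhibition above the average over every tested compound plus 3 SD, cut at about 40% in these data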
* marks the source's active call; other numbers are inactive results. An excerpt weighted towards active compounds, which were near 6.8% of everything screened.

SMILES	Cy5 interf NS3h	NS3h inh CB
O=C(Nc1ccc(NC(=O)c2cc3ccccc3o2)cc1Br)c1ccccc1	1.1	2
O=C1NC(=O)N(c2ccc(Cl)cc2)C(=O)/C1=C/c1ccc(Oc2ccc([N+](=O)[O-])cn2)cc1	0.98	27
O=Cc1ccc(/C=C2/SC(=S)N(Cc3ccccc3)C2=O)cc1	0.72*	10
COc1ccc(N(Cc2ccc(C(=O)NCc3ccccc3OC)cc2)S(=O)(=O)c2ccccc2)cc1	0.69*	20
C=CCN1C(=O)/C(=C/c2ccc(N(C)C)cc2)C(=O)NC1=S	1.2*	34
CC1=C(C(=O)Nc2ccc(C)c(Cl)c2)C(c2cccc([N+](=O)[O-])c2)NC(=O)N1 (stereo not drawn)	0.9	1
O=C(CSCc1cccc(Br)c1)NCc1ccccc1	0.9	19
CCOC(=O)CNC(=O)c1ccc(OC)cc1	0.71*	4
CCOc1ccc(-c2cc(C)n3nc(C(=O)Nc4ccc(C(C)=O)cc4)cc3n2)cc1	0.67*	4
CCOc1ccc(/C=C2\N=C(c3ccccc3F)OC2=O)cc1	1	53*
O=C(Nc1ccc(Cl)c(Cl)c1)C(c1ccccc1)c1ccccc1	0.95	10
O=C(CCN1C(=O)c2ccccc2C1=O)Nc1ccc(I)cc1	0.98	6
Cc1ccsc1C1Nc2ccc3ccccc3c2C2=C1C(=O)CC(C)(C)C2 (stereo not drawn)	0.97	12
O=C(O)C1CN(S(=O)(=O)c2ccccc2)CCN1S(=O)(=O)c1ccccc1 (stereo not drawn)	1	-2
CCC(CO)Nc1cc(N2CCOCC2)ccc1[N+](=O)[O-] (stereo not drawn)	0.73*	14
CCOC(=O)C1=C(C)N=c2s/c(=C\c3cccs3)c(=O)n2C1c1cccc(OC)c1 (stereo not drawn)	1	19
O=C(Nc1ccccc1Oc1ccccc1)c1cc2cc(Cl)cc(Cl)c2oc1=O	0.99	0
Cc1cccc(NC(=O)/C(=C\c2ccccc2Cl)NC(=O)c2ccccc2)c1	1	11
COC(=O)c1ccc(-n2c(C)cc(/C=C3\C(=O)NC(=O)N(c4ccc(OC)cc4)C3=O)c2C)cc1	0.99	5
COc1ccc(-c2nnc(Nc3ccc4c(c3)nc(C)n4C)c3ccccc23)cc1	0.93	5
COc1cc(C(=O)NCCC(C)C)c([N+](=O)[O-])cc1OC	0.98	3
Cc1ccc(C2CC(C(F)(F)F)n3ncc(C(=O)N4CCSCC4)c3N2)cc1 (stereo not drawn)	0.49*	15
O=C(/C=C/c1ccccc1Cl)Nc1ccccc1[N+](=O)[O-]	1.1	41*
CSc1ccc(S(=O)(=O)N(CC(=O)Nc2cccc(Br)c2)c2ccc(C)cc2)cc1	0.85	10
O=C(c1ccc(F)cc1)c1ccc(NS(=O)(=O)c2ccc(Cl)cc2)cc1	1.2*	-3
SMILES	Cy5 interf NS3h	NS3h inh CB
CCOc1cc(C2C3=C(CC(C)(C)CC3=O)NC3=C2C(=O)c2ccccc23)ccc1O (stereo not drawn)	1.2*	4
COc1ccc(OC)c(NC(=O)CN(c2ccccc2)S(=O)(=O)c2ccccc2[N+](=O)[O-])c1	0.75*	12
O=C(O)CCC(=O)N1N=C(c2ccccc2)CC1c1ccccc1Cl (stereo not drawn)	1	5
COc1ccc(NC(=O)CSc2ccncc2)c([N+](=O)[O-])c1	0.64*	-1
CCOC(=O)COc1ccc2c(c1)c(C(=O)OCC)c(C)n2C	0.96	24
O=c1cc(-c2ccccc2)nc2cc(-c3cccc(Cl)c3)[nH]n12	1.2*	-58
Cc1ccc(N2CC(C(=O)Nc3ccc(C)c(C)c3)CC2=O)cc1 (stereo not drawn)	1.1	1
COCCNC(=O)c1cnn2c1NC(c1ccc(OC)c(OC)c1)CC2C(F)(F)F (stereo not drawn)	0.94	-10
CC1(C)CC(=O)C2=C(C1)c1cc3ccccc3cc1NC2c1cccc([N+](=O)[O-])c1 (stereo not drawn)	1	6
O=C(c1ccc(Cl)cc1Cl)N1CCN(c2ccccn2)CC1	1.1	6
Cc1nc2sc3c(c2c2nncn12)CCCC3	0.66*	6
COc1ccc(C(=O)CSc2nc3ccc([N+](=O)[O-])cc3[nH]2)cc1	0.66*	-4
C=CCN1C(=O)/C(=C\c2ccccc2OCc2ccc(Cl)cc2)SC1=S	0.99	16
Cc1ccc(-c2nnc(Nc3ccc4c(c3)nc(C)n4C)c3ccccc23)cc1	0.71*	5
CC(C)(C)NC(=O)c1nn2c(c1Br)NC(c1cccs1)CC2C(F)(F)F (stereo not drawn)	0.82	-6
Cc1ccc(N2C(=O)CC(NCc3cccc(Cl)c3)C2=O)cc1 (stereo not drawn)	1.1	0
O=C(/C=C/c1ccc2c(c1)OCO2)c1cccc(Br)c1	1	6
CC(=O)Nc1ccc(S(=O)(=O)NC(c2ccccc2)c2ccccc2)cc1	1.1	12
CC(C)(C)c1ccc(OCC(=O)Nc2cccc(C(=O)Nc3nccs3)c2)cc1	0.8*	-6
O=C1C(=O)N(c2nc3ccccc3s2)C(c2ccc3c(c2)OCO3)C1=C(O)c1ccccc1 (stereo not drawn)	0.94	7
CCCOc1ccc(C(=O)Nc2c(C)cc(Br)cc2C)cc1	1	28
CCOC(=O)C1=C(C)N=c2s/c(=C\c3ccc([N+](=O)[O-])o3)c(=O)n2C1c1ccccc1Cl (stereo not drawn)	0.71*	19
N/C(=N/OC(=O)c1ccc(Br)cc1)c1cccnc1	1	9
Cc1ccc(C(=O)Nc2ccc3nn(-c4ccc(Cl)cc4)nc3c2)cc1[N+](=O)[O-]	1.1	-19
CNC(=O)/C(=C/c1cccc([N+](=O)[O-])c1)NC(=O)c1ccc(OC)cc1	1.1	1
SMILES	Cy5 interf NS3h	NS3h inh CB
CC(C)(C)NC(=O)c1nn2c(C(F)(F)F)cc(-c3ccccc3)nc2c1Br	0.64*	6
O=C1CN(C(=O)c2ccc([N+](=O)[O-])cc2)c2ccccc2N1	1.1	2
Cc1ccc(C(=O)c2cccc(C(=O)c3ccc(C)cc3)c2)cc1	1	9
O=C(Oc1ccc2c(-c3ccccc3)cc(=O)oc2c1)c1ccccc1Cl	1	10
COc1ccc(C(=O)Nc2ccc(Cl)cc2C)cc1OC	0.78*	9
O=C(NCc1ccc(F)cc1)c1ccccc1I	1	10
CCN(CC)c1ccc(/C=C2/SC(=S)N(CNc3cccc(C)c3)C2=O)cc1	0.65*	9
COc1ccccc1/C=N\N=C1/NC(=O)C(CC(=O)Nc2cccc(C)c2C)S1 (stereo not drawn)	1	15
COc1ccc2c(Cl)c(C(=O)Nc3ccc(N4CCOCC4)cc3)sc2c1	0.97	9
O=C(COc1ccccc1)Nc1ccncc1	1.1	0
COc1ccccc1N1CCN(C(=O)c2ccc(N(C)C)cc2)CC1	0.66*	-2
COCCCNC(=O)C(=O)NCCc1ccc(OC)cc1	0.74*	13
Cc1cccn2c(=O)c(/C=C3\SC(=S)N(Cc4ccccc4)C3=O)c(NCCCn3ccnc3)nc12	0.59*	7
COc1ccc(OC)c(N=C(C)C2=C(O)CSC2=O)c1	1	0

Assay outcomes deposited in PubChem by Milwaukee Institute for Drug Discovery.
